Experimental data: PubChem BioAssay AID1159580 (chemical genetic matrix, 2015)
“And” between values parts separate entries of the source, which are not always exact repeats. Identical values can stand only once. The whole screen tested about 5,500 compounds, of which about 2,000 (36%) were called active. Inconclusive results (about 18%) are left out. No stated cut-off is given here; in the data, active means normalized growth mostly below about 0.91 (no sharp cut-off); inconclusive means no clear call, values can overlap the other calls; inactive means mostly above about 0.92. The list shows a part of the results.

Experiment: chemical genetic growth profiling, strain panel (AID 1159580);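 further: tested at 20 µM; growth read once vehicle control cultures reached saturation at 30 °C; 1 = growth at the plate median or of vehicle wells; lower values mean less growth of the strain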
Details: S. cerevisiae deletion strains, growth OD

Measured: normalized growth

O=C(O)c1cccnc1C(=O)O
inactive: locus YAL013W, strain DEP1, active compounds read low 1.01 and 1.02 | locus YAL021C, strain ccr4, active compounds read low 1.02 | locus YAL026C, strain drs2, active compounds read low 1 | locus YAL030W, strain snc1, active compounds read low 0.999 | locus YAL040C, strain CLN3, active compounds read low 1.05 | locus YBL061C, strain skt5, active compounds read low 1 | locus YBR009C, strain hhf1, active compounds read low 1.03 | locus YBR021W, strain FUR4, active compounds read low 1.03 | locus YBR023C, strain chs3, active compounds read low 0.996 | locus YBR171W, strain sec66, active compounds read low 0.992 | locus YBR229C, strain ROT2, active compounds read low 1.03 | locus YBR231C, strain swc5, active compounds read low 1.04 | locus YBR279W, strain paf1, active compounds read low 0.998 | locus YCL011C, strain gbp2, active compounds read low 1.02 | locus YCL016C, strain dcc1, active compounds read low 1.01 | locus YCL029C, strain bik1, active compounds read low 0.991 | locus YCL061C, strain MRC1 (second series), active compounds read low 1 | locus YCL069W, strain vba3, active compounds read low 1 | locus YCR088W, strain abp1, active compounds read low 0.99 | locus YDL005C, strain med2, active compounds read low 0.98 | locus YDL035C, strain GPR1, active compounds read low 1.03 | locus YDL040C, strain nat1, active compounds read low 0.985 | locus YDL074C, strain BRE1, active compounds read low 1.07 | locus YDL101C, strain DUN1, active compounds read low 1.04 | locus YDL134C, strain PPH21, active compounds read low 1.03 | locus YDL185W, strain tfp1, active compounds read low 0.976 | locus YDL192W, strain arf1, active compounds read low 1 | locus YDR001C, strain nth1, active compounds read low 0.99 | locus YDR069C, strain doa4, active compounds read low 1 | locus YDR101C, strain arx1, active compounds read low 0.997 | locus YDR137W, strain rgp1, active compounds read low 1.01 | locus YDR150W, strain NUM1, active compounds read low 1.02 | locus YDR159W, strain sac3, active compounds read low 0.986 | locus YDR162C, strain NBP2, active compounds read low 1.02 | locus YDR195W, strain ref2 1.05 | locus YDR297W, strain sur2, active compounds read low 1 | locus YDR318W, strain mcm21, active compounds read low 0.997 | locus YDR334W, strain swr1, active compounds read low 0.979 | locus YDR335W, strain msn5, active compounds read low 1 | locus YDR363W, strain ESC2, active compounds read low 1.04 | locus YDR388W, active compounds read low 0.986 | locus YDR392W, strain spt3, active compounds read low 0.984 | locus YDR502C, strain sam2, active compounds read low 1.01 | locus YEL003W, strain gim4, active compounds read low 0.995 | locus YEL037C, strain rad23, active compounds read low 0.989 | locus YEL061C, strain CIN8 (second series), active compounds read low 0.979 | locus YEL061C, strain CIN8, active compounds read low 1.02 | locus YER002W, strain NOP16, active compounds read low 0.994 | locus YER015W, strain faa2, active compounds read low 1.01 | locus YER016W, strain bim1, active compounds read low 0.967 | locus YER110C, active compounds read low 1 | locus YER111C, strain swi4, active compounds read low 0.986 | locus YER155C, strain BEM2 (second series), active compounds read low 1.05 | locus YER155C, strain BEM2, active compounds read low 1.01 | locus YER167W, strain BCK2, active compounds read low 1.02 | locus YFR010W, strain ubp6, active compounds read low 1.03 | locus YGL078C, strain dbp3, active compounds read low 0.983 | locus YGL086W, strain mad1, active compounds read low 1.01 | locus YGL167C, strain pmr1, active compounds read low 1 | locus YGL173C, strain kem1, active compounds read low 1 | locus YGL227W, strain vid30, active compounds read low 0.972 | locus YGL240W, strain doc1, active compounds read low 1.01 | locus YGL248W, strain PDE1, active compounds read low 1.03 | locus YGL253W, strain hxk2, active compounds read low 1.01 | locus YGR078C, strain PAC10, active compounds read low 1.01 | locus YGR135W, strain pre9, active compounds read low 1.01 | locus YGR229C, strain SMI1, active compounds read low 1.04 | locus YGR252W, strain gcn5, active compounds read low 0.938 | locus YHR013C, strain ard1, active compounds read low 1 | locus YHR027C, strain rpn1, active compounds read low 1.02 | locus YHR030C, strain SLT2, active compounds read low 1.02 and 0.992 | locus YHR079C, strain IRE1 (second series), active compounds read low 0.981 | locus YHR079C, strain IRE1, active compounds read low 1 | locus YHR094C, strain hxt1, active compounds read low 0.983 | locus YHR129C, strain ARP1, active compounds read low 1.01 | locus YHR142W, strain chs7, active compounds read low 1.02 | locus YHR200W, strain rpn10, active compounds read low 0.984 | locus YIL066C, strain RNR3, active compounds read low 1.05 | locus YIL073C, strain SPO22, active compounds read low 1.01 | locus YIL125W, strain kgd1, active compounds read low 0.971 | locus YIR030C, strain dcg1, active compounds read low 0.998 | locus YJL092W, strain hpr5, active compounds read low 0.99 | locus YJL095W, strain BCK1 (second series), active compounds read low 1.01 | locus YJL095W, strain BCK1, active compounds read low 1.07 and 0.998 | locus YJL115W, strain asf1, active compounds read low 0.984 | locus YJL129C, strain trk1, active compounds read low 0.986 | locus YJL134W, strain LCB3, active compounds read low 1.01 | locus YJL154C, strain vps35, active compounds read low 0.998 | locus YJL164C, strain tpk1, active compounds read low 1.03 | locus YJL166W, strain qcr8, active compounds read low 1.03 | locus YJL168C, strain set2, active compounds read low 0.978 | locus YJL187C, strain SWE1 (second series), active compounds read low 1.05 | locus YJL187C, strain SWE1, active compounds read low 1 | locus YJR043C, strain POL32, active compounds read low 1.02
